Screening data: PubChem BioAssay, National Center for Advancing Translational Sciences (NCATS)
Pf growth 48h = Primary qHTS for delayed death inhibitors of the malarial parasite plastid, 48 hour incubation. P. falciparum luciferase growth in erythrocytes, 48 h. Potency, µM (highest dose often 28.7 µM), for the others: top-dose activity change, negative = inhibition, most hits filed as inhibitors. actives 5.9% (n = 310,000). AID 504832, 2011; further: potency means the concentration at half of the fitted maximal effect; on the % scale 0 is the no-effect control and ±100 the full control effect
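In quantitative HTS format, infected erythrocytes bearing luciferase-reporter parasites were treated for a single generation at 37 C. Luminescence after adding detection reagent served as the growth measure.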
Cycloheximide cs = Cycloheximide Counterscreen for Small Molecule Inhibitors of Shiga Toxin; cell reporter, cycloheximide protein synthesis inhibition counterscreen; max response, %; actives 12% (n = 300,000); in the data active means max response mostly above about 13%, no sharp cut-off; inactive means mostly below about 14%; further: read at 38.3 µM for the half of the compounds with a filed dose; 0% is about no effect
Pf growth 96h = Primary qHTS for delayed death inhibitors of the malarial parasite plastid, 96 hour incubation. actives 6.9% (n = 320,000). P. falciparum luciferase reporter growth, 96 h. AID 504834, 2011. Potency, µM (doses to about 28.7 µM), for inactives: at the top dose activity change, negative = inhibition, usual class: inhibitors; further: potency means the concentration at half of the fitted maximal effect; on the % scale 0 is the no-effect control and ±100 the full control effect
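Delayed-death screen, second-generation endpoint: infected erythrocytes, 2% hematocrit, 0.05% parasitemia final; 96 hours at 37 C, 5% CO2; luciferase detection reagent; luminescence decrease equals reduced growth.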
NS1 inh = qHTS Assay for Inhibitors of Influenza NS1 Protein Function; Potency, µM (doses to about 46.1 µM), for the others: at the highest dose activity, positive = more growth; actives 0.4% (n = 270,000); calls by dose curve; further: potency means the concentration at half of the fitted maximal effect; actives are rising curves; nearly all actives have a fitted effect of over 50% in size
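Growth recovery, yeast-based: influenza A NS1 expressed in S. cerevisiae causes slow growth, and suppressors are detected by OD600. The parent strain without NS1 is used as positive control.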
Shiga inhibitor = A qHTS for Small Molecule Inhibitors of Shiga Toxin; Vero cells, Shiga toxin protein synthesis inhibition reporter; inhibition, % at 38.7 µM; actives 9.2% (n = 290,000); in the data active means inhibition mostly above about 28%, no sharp cut-off; inactive means mostly below about 43%; further: 0% is about no effect
Sm TGR block = qHTS Assay for the Inhibitors of Schistosoma Mansoni Peroxiredoxins. Potency, µM (top dose mostly 114 µM), for inactives: top-dose activity change, negative = inhibition, usual class: inhibitors. actives 3% (n = 360,000). AID 485364, 2010. Schistosoma mansoni thioredoxin glutathione reductase (TGR), Q962Y6. purified TGR, DTNB reduction, TNB absorbance 405 nm; further: potency means the concentration at half of the fitted maximal effect; on the % scale 0 is the no-effect control and ±100 the full control effect; nearly all actives have a fitted effect of over 60% in size
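First, TGR (20 nM dispensed) and NADPH were mixed with compound. Second, a 15 min room-temperature incubation followed. Third, further NADPH and then DTNB were added to start the reaction. Finally, TNB absorbance was monitored kinetically.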
Numbers without * were called inactive; u = inconclusive; x = no result shown. Shown are actives, neighbours in structure and some others; about 21% of the full set was active somewhere. Unless noted, the call rests on the fitted dose curve; in most records, active means well fitted curve in the direction sought with a large enough effect; inconclusive means small, poorly fitted or top-dose-only effect, or another doubt; inactive means no such curve, though single readings can be large; an effect the other way counts as inactive or inconclusive.

SMILES | Pf growth 48h | Cycloheximide cs | Pf growth 96h | NS1 inh | Shiga inhibitor | Sm TGR block
CSCc1ccc(C(=O)N2CCCC(Nc3ccc(F)cc3)C2)o1 (centres undefined) | u | 8.2 | 1.5% | 0.2% | -5.9 | -31.7%
CCOC(=O)c1cccc(NC(=O)CC(c2cc(OC)c(OC)c(OC)c2)N2Cc3ccccc3C2=O)c1 (centres undefined) | x | x | x | x | x | -0.6%
O=C1CN2C(=Nc3ccc(Br)cc3C2c2ccccc2)CCN1 (centres undefined) | -12.5% | 0.7 | 24.3% | -7.8% | -5.5 | 0.0%
Cc1ccc(C(NC(=O)Nc2ccccn2)C(Cl)(Cl)Cl)cc1F (centres undefined) | u | -6.0 | 13.1µM* | -8.0% | 24.3 | -2.8%
COc1ccc(OC)c(NC(=O)CCN2CCN(Cc3ccccc3)CC2)c1 | 13.1µM* | 1.2 | -5.5% | -6.8% | -10.1 | 3.7%
CC(C)CNC(=O)C1CCN(c2ccc(S(=O)(=O)N3CCOCC3)cc2)CC1 | 7.38µM* | -1.9 | x | -3.2% | -5.4 | 0.0%
Cc1ccc(C=C2C(=O)c3ccccc3C2=O)o1 | u | 37.1* | u | -5.1% | 58.5 | -28.0%
Cn1cnnc1SCC(=O)Nc1ccc(OCc2ccccc2)cc1 | 72.5% | 47.6* | 113.0% | x | 89.9* | 3.5%
CCCCn1c(=O)nc2n(-c3ccc(Br)cc3)c3ccccc3cc-2c1=O | x | x | x | x | x | -4.0%
COc1ccc(Cn2c(O)c(C=Nc3ccccc3)c3ccccc3c2=O)cc1 | u | -3.7 | u | 14.8% | -5.5 | -1.4%
CN(C)S(=O)(=O)c1ccc(C(=O)NCC(c2cccs2)N2CCOCC2)cc1 (centres undefined) | u | x | u | x | x | 56.2µM*
COc1ccc(N(C(=O)c2cccnc2)S(=O)(=O)c2cccc([N+](=O)[O-])c2)cc1 | -19.7% | -2.1 | u | 3.7% | 1.6 | u
COc1ccc(NS(=O)(=O)c2ccc3c(c2)NC(=O)CCS3)cc1Cl | -26.4% | -1.6 | 5.86µM* | u | 11.7 | 3.0%
COc1ccc(-c2c(-c3ccccc3OC)sc3ccccc23)cc1OC | u | -3.3 | 9.28µM* | 14.7% | -12.5 | -6.4%
OCc1ccncc1.OCc1ccncc1.[Cl][Pt]([Cl])([Cl])[Cl] | x | x | x | -15.8% | x | x
Oc1oc(C=Nc2ccc(F)cc2F)c2ccccc12 | 0.0% | 8.9 | 39.5% | 3.6% | -1.4 | 50.1µM*
Cc1ccc(NC(=O)Nc2cccnc2)cc1NC(=O)Nc1cccnc1 | 9.28µM* | 24.1* | u | 1.1% | 64.2 | 4.6%
Cc1cc(C)nc(NC(=O)c2cccs2)c1 | 64.1% | 21.2* | u | -4.1% | x | -28.9%
CCn1nccc1C(=O)Nc1cc(Cl)ccc1Cl | 26.5% | -0.8 | -1.5% | -12.2% | 1.8 | -0.6%
O=C(CN1C(=O)S/C(=C\C=C\c2ccccc2)C1=O)N1CCOCC1 | 53.9% | 2.5 | -3.9% | 1.7% | 24.3 | u
CCCC(=O)Oc1ccc(N(C(=O)CCC)S(=O)(=O)c2cccc([N+](=O)[O-])c2)cc1 | -8.6% | -1.9 | 4.65µM* | -16.1% | -14.3 | -24.7%
Cc1cc(Cl)ccc1OCC(=O)OCC(=O)NC1CCS(=O)(=O)C1 (centres undefined) | 0.1% | x | -1.6% | x | x | 4.3%
COCCn1c(C)cc(O)c(C(c2ccc(C)cc2)N2CCCCC2)c1=O (centres undefined) | x | x | x | x | x | 8.91µM*
COc1ccc(NC(=O)C2=C(C)NC(=S)NC2c2ccc(O)c(OC)c2)cc1 (centres undefined) | 10.2% | 1.0 | -18.7% | 6.5% | -11.8 | -20.3%
CCC(=O)Nc1ccc(S(=O)(=O)Nc2ncccn2)cc1 | x | -3.8 | 9.28µM* | -2.9% | -6.4 | -0.8%
SMILES | Pf growth 48h | Cycloheximide cs | Pf growth 96h | NS1 inh | Shiga inhibitor | Sm TGR block
Cc1ccc([N+](=O)[O-])c(NC2OC(CO)C(O)C2O)c1 (centres undefined) | -18.1% | -4.1 | 5.22µM* | x | 34.0 | -4.7%
C/C=C/C=C/C(=O)Nc1cccc(C2=NOC3(C2)C[C@H](C(N)=O)N(C(=O)CC(c2ccccc2)c2ccccc2)C3)c1 (some centres undefined) | u | -3.1 | u | 14.3% | 4.4 | u
CCCN(CCC)CCCNC(=O)C1c2cc(OC)c(OC)cc2C(=O)N(C)C1c1cccs1 (centres undefined) | x | 7.3 | 28.2% | 4.8% | -12.5 | -23.8%
COC(=O)c1cc(NC(=O)c2cc3ccccc3o2)cc(C(=O)OC)c1 | -2.8% | -3.4 | -15.9% | -5.5% | -3.2 | -0.3%
O=C(NCc1ccc(F)cc1)c1ccncc1 | -13.0% | -1.4 | 6.57µM* | 24.7% | -8.3 | 10.3%
CCc1cccc(CC)c1NC(=O)CCCSc1nc2ccccc2s1 | u | 3.9 | u | -5.2% | -19.7 | -0.6%
Cc1ccc(NC(=O)NNC(=O)c2cc3ccccc3cc2O)cc1C | 12.5% | 1.7 | 72.9% | 9.5% | -7.3 | -25.3%
Cc1ccc(N(Cc2cccs2)C(=O)c2ccc(Br)o2)cc1 | x | x | x | x | x | 5.2%
CC[N+](C)(C)CCN(Cc1ccc(Cl)cc1)c1ccccn1 | x | -4.0 | 2.62µM* | 5.0% | -19.7 | -7.6%
COc1ccc(Cn2nnnc2C(c2cc3cc(C)ccc3[nH]c2=O)N2CCOCC2)cc1 (centres undefined) | -32.8% | -2.3 | x | -10.1% | -3.4 | -27.4%
COc1ccc(S(=O)(=O)N2CCC(CN3C(=O)c4cccc5cccc(c45)C3=O)CC2)cc1 | u | -2.5 | 1.47µM* | u | -13.1 | -9.4%
CC(NC(=O)c1ccc(CS(=O)(=O)Cc2ccccc2F)o1)c1ccc2c(c1)OCCO2 (centres undefined) | u | -3.6 | u | 1.6% | 2.4 | 35.5µM*
CCc1ccccc1N(C(=O)c1snc(C(N)=O)c1N)C(C(=O)NCC1CCCO1)c1ccc(OC)c(OC)c1 (centres undefined) | 11.7µM* | -7.3 | 44.0% | 0.6% | -4.5 | -21.3%
CCOC(=O)C(C(=O)N(C)Cc1ccccc1)C1CCCCC1 (centres undefined) | -16.7% | -1.1 | u | -25.4% | 20.5 | 17.2%
O=c1c2ccccc2oc2nc(-c3ccco3)n(Cc3ccccc3)c(=O)c12 | u | 5.0 | -3.0% | -14.6% | 5.5 | -25.5%
Cc1ccc(CN2CCN(Cc3ccccn3)CC2CCO)cc1 (centres undefined) | 16.4% | 0.5 | -3.8% | -3.5% | -25.5 | u
Oc1ccc(NC(=S)N=Nc2c(O)[nH]c3ccccc23)cc1 | -4.8% | 19.7 | 37.2% | 11.1% | 50.9* | x
CCOC(=O)c1c(C)[nH]c(C(=O)CSc2nnc(-c3cccs3)n2Cc2ccccc2)c1C | u | 1.8 | u | 14.1% | -10.5 | -7.7%
